In ChEMBL document CHEMBL3988442, “University of Dundee, Small-Polar-MMV Screening Library” (2021):

Target: AMP-activated protein kinase, AMPK (Homo sapiens) (UniProt P54646+O43741+P54619+Q9UGJ0+Q9Y478+Q13131+Q9UGI9)
Experiment: AMP-dependent Kinase enzyme assay. An in vitro enzyme assay that detects ADP turnover that is directly proportional to AMPK activity. This uses naive AMPK that is activated during the assay with MK-8722
Type: functional
Set-up: scale not given: direction of the effect not stated beside the values
Conditions: 30 µM

Row | SMILES | Percent Effect [%]
1 | c1cnc(N2CCCC(Cc3nccs3)C2)nc1 (centres undefined) | 0.818
2 | CCc1c(C)nn2c(O)cc(C3CCN(C(=O)c4ccn(C)n4)C3)nc12 (centres undefined) | -4.46
3 | CC(C)(C)c1cn2c(n1)C(CNCc1cnn3ccccc13)CCC2 (centres undefined) | -1.22
4 | N#CC1(NC(=O)c2cc(Cl)ccc2OC(F)F)CCOCC1 | -2.23
5 | Cc1ccnc(C2COCCN2C)n1 (centres undefined) | 26
6 | Cc1ccccc1N1CCCN(C(=O)CCc2nncn2C)CC1 | -4.54
7 | CC(C)(C)NC(=O)CNc1ncc(Br)cn1 | 7.93
8 | COCCC(=O)NCc1ccc(-c2ncncc2C(=O)N(C)C)cc1 | -7.24
9 | CN(CCc1ccccc1)Cc1c(C2CCNCC2)[nH]c2ncccc12 | 7.86
10 | CCc1oc(C(=O)N[C@@H]2c3ccccc3C[C@@H]2O)cc1CN1CCCC1 | 4.06
11 | Cc1cnn(C2CN(CCOc3cccc(C#N)c3)C2)c1 | 3.61
12 | Cc1cc(CNC(=O)NCCCC(=O)N2CCc3ccccc32)no1 | -2.98
13 | Cc1ccc(-c2noc(C3CCN3C(=O)c3ccc(=O)[nH]n3)n2)s1 (centres undefined) | 19.2
14 | O=C(CCC1CCCO1)NCCN1CCCCC1 (centres undefined) | -1.67
15 | COCCN1CC(=O)N2CC[C@@H](O)C[C@H]2C1=O | -8.25
16 | CO[C@@H]1c2ccccc2C2(CCN(C(=O)CNC(=O)C(C)C)CC2)[C@H]1O | 13.3
17 | Cc1ncccc1C(=O)Nc1cccc(Cn2ccccc2=O)c1 | 3.58
18 | Cc1nc2c(c(N[C@@H](CO)C(N)=O)n1)Cc1ccccc1OC2 | -0.406
19 | Cc1cn2c(n1)C(CNCc1cnn3ccccc13)CCC2 (centres undefined) | -1.25
20 | CNCC(=O)NC1CC(C)(C)Cc2nc(C(C)(C)C)ncc21 (centres undefined) | -7.88

Row | SMILES | Percent Effect [%]
21 | COc1cccc(CN(C)Cc2c(C)noc2C)c1OC | 18.1
22 | Cc1nn(C2CCCCC2)c2nc(C(C)(C)CN3CCOCC3)[nH]c12 | 12
23 | c1nn(C2CCCCC2)cc1-c1cncn1CCCN1CCCCC1 | 1.56
24 | CN(Cc1ccsc1)C(=O)c1nc(N2CCCC2)ncc1Cl | -1.6
25 | O=C1CCC2(CCCN(CCn3cc(Cl)cn3)C2)CN1C1CCCC1 (centres undefined) | 14.4
26 | Cc1n[nH]c(C)c1CCc1ccc(S(C)(=O)=O)cc1 | 0.986
27 | COc1cc(N(C)Cc2cc(C(C)(C)C)n[nH]2)ncn1 | -15.7
28 | OCC1(NCc2cccc(-n3cccn3)c2)CCOCC1 | -1.31
29 | Cc1cccc(C)c1Nc1noc2c1CN(C(=O)c1c[nH]nc1C)CC2 | 6.37
30 | Cn1cc(C(=O)NCc2ccc(OC3CCCCC3)nc2)ccc1=O | -0.122
31 | CCc1nc(CSc2nnc(N)n2C2CC2)no1 | 7.62
32 | Fc1ccc(C2(CNCCc3cccs3)CCOC2)cc1 (centres undefined) | -3.1
33 | CN(Cc1ccccc1)c1cnn(CC2CCCCO2)c(=O)c1 (centres undefined) | 7.07
34 | CCc1ncc2c(n1)CN(c1nnc(C)c(C)c1C#N)CC2 | -14.7
35 | Cc1cc(-c2cnc(N3CCN(C)CC3)nc2C(C)C)on1 | 16.2
36 | COCc1ccccc1NC(=O)c1ccoc1 | -4.58
37 | CC(C)CCN(C(=O)Nc1cccc(C(=O)N(C)C)c1)C1CC1 | -4.54
38 | Cc1c(C(=O)NC2CCCC2)nnn1-c1ccccc1 | -3.83
39 | Cc1ocnc1C(=O)N1CC[C@@]2(O)CCN(C(=O)N3CCCC3)C[C@H]2C1 | 6.59
